USP8 block = inhibitors of human USP8 deubiquitinase. Ubiquitin carboxyl-terminal hydrolase 8 (Homo sapiens), P40818. purified USP8, Ub-rhodamine cleavage fluorescence, 30 min. inhibition, % at 20 µM. 47,000 compounds, 4.2% hits
USP30 block = inhibitors of human USP30 deubiquitinase; purified USP30, Ub-rhodamine cleavage fluorescence; inhibition, % at 25 µM; 47,000 compounds, 5.3% hits
Target sequence (Q70CQ3 whole entry, looked up): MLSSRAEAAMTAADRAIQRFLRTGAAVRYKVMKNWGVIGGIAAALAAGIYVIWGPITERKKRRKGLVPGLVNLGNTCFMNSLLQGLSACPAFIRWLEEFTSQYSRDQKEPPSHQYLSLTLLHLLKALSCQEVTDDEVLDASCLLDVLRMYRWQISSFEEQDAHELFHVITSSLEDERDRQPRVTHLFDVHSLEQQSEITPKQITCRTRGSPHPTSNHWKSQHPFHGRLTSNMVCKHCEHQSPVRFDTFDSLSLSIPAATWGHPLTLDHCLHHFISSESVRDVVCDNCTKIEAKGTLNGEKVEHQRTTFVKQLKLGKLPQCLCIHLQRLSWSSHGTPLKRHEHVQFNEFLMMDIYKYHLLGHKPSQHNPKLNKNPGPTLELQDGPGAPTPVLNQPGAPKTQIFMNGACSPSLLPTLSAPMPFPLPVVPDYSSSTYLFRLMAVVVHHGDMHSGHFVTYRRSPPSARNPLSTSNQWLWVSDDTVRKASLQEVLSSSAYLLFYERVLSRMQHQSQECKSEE
USP10 block = inhibitors of human USP10 deubiquitinase | Ubiquitin carboxyl-terminal hydrolase 10 (Homo sapiens), Q14694 | purified USP10, Ub-rhodamine fluorescence, 60 min | inhibition, % at 20 µM | 47,000 compounds, 1.1% hits | AID 1645856, 2021
OTUD3 block = inhibitors of human OTUD3 deubiquitinase; AID 1645858, 2021; purified OTUD3, Ub-rhodamine fluorescence, 2 h; 47,000 compounds, 0.7% hits; OTU domain-containing protein 3 (Homo sapiens), Q5T2D3; inhibition, % at 25 µM
USP17 inh = inhibitors of human USP17 deubiquitinase; 47,000 compounds, 6.5% hits; inhibition, % at 50 µM; AID 1645855, 2021; purified USP17, Ub-rhodamine cleavage fluorescence, 3 h
USP28 inh = inhibitors of human USP28 deubiquitinase. Ubiquitin carboxyl-terminal hydrolase 28 (Homo sapiens), Q96RU2. purified USP28, Ub-rhodamine cleavage fluorescence, 30 min. inhibition, % at 25 µM. 47,000 compounds, 3% hits. AID 1645857, 2021
Large screens that a line does not name were inactive. The list is not random: actives were taken first. Their share in the collection is about 13%. No stated cut-off is given here; in the data, active means inhibition above about 30%; inactive means the rest.

O=C(CSc1nc2cc(S(=O)(=O)Nc3ccccc3Cl)ccc2o1)Nc1ccc(N2CCOCC2)cc1	USP30 block 53 (no result: USP17 inh)
CC(=O)c1ccc(N2C(=O)[C@H]3Cc4c([nH]c5ccccc45)CN3C2=O)cc1	USP17 inh 44
N#Cc1cccc(C(=O)Nc2ccc3c(N4CCCC4)ncnc3c2)c1	none
Cc1ccc(Cn2c(=O)c3ccccc3n3c(CCC(=O)N4CCN(c5ccccn5)CC4)nnc23)cc1	USP30 block 55, USP17 inh 43
O=C1CC(C(=O)Nc2ccccc2)N=C(N2CCN(c3ccccc3F)CC2)N1 (centres undefined)	USP30 block 33.2
O=C1NCC2(CCC(C(=O)NCCN3CCOCC3)CC2)Oc2ccccc21 (centres undefined)	none
COc1ccc(N2CCN(C3=NC(CC(=O)Nc4ccccc4)C(=O)N3)CC2)cc1 (centres undefined)	USP8 block 36.4, USP17 inh 36.1
COc1ccc(CCNc2nc3c(-c4ccccc4)nnn3c3ccccc23)cc1OC	USP8 block 44
CCCn1cc(-c2nc(-c3ccccn3)no2)c(=O)c2cc(F)ccc21	none
Cc1cccc(NC(=O)COc2cccc3ccc(N4CCC(C(N)=O)CC4)nc23)c1	USP8 block 60.6, USP17 inh 33.0
Cc1c(Cl)cccc1NC(=O)Cn1cc(C(=O)C2CC2)c2ccccc21	USP8 block 86.5, USP10 block 48.9
COc1ccc(C)cc1NC(=O)Nc1nnc(CC(=O)NCc2ccccc2)s1	USP8 block 38
Cn1cccc1C(=O)Nc1cnn(-c2ncc(N3CCCCC3)cn2)c1	none
CC(=O)c1nocc1C(=O)c1sccc1Cl	none
O=C(Cn1cc(S(=O)(=O)N2CCCCCC2)ccc1=O)Nc1ccccc1	USP17 inh 36
O=C(Nc1ncc2c(n1)-c1ccccc1CC2)C1CC1	USP17 inh 56
COc1cccc(C(=O)Nc2cccc(-c3nc4cnccc4o3)c2)c1	USP17 inh 55 (no result: USP30 block, USP28 inh)
CC(OC(=O)c1ccc2c(=O)n3c(nc2c1)CCCCC3)C(=O)NC1CCCC1 (centres undefined)	USP30 block 47, USP17 inh 31
Cc1cc(=O)n(CC(=O)Nc2ccccc2)c(Nc2ccc(F)cc2)n1	USP30 block 63, USP17 inh 69, USP28 inh 43
COc1ccccc1N1CCN(CC(O)COc2ccc(C(C)=O)cc2)CC1 (centres undefined)	none
COc1cccc(NC(=O)c2nc(N3CCOCC3)c3c(C)scc3n2)c1	none
Cc1nn(-c2ccccc2)c2sc(-c3noc(-c4cnccn4)n3)cc12	none
Cc1nc(SCC(=O)Nc2cc(Cl)ccc2C)c2oc3ccccc3c2n1	USP8 block 31.6, USP30 block 52.6
CCOc1ccc(-c2ccc3nnc(SCC(=O)Nc4cccc(C(C)=O)c4)n3n2)cc1	USP30 block 48, USP17 inh 61, USP28 inh 43
Cc1cc(=O)n(CC(=O)Nc2ccccc2F)c(Nc2ccc(F)cc2)n1	USP30 block 83, USP17 inh 44, USP28 inh 39
COc1ccc(CC(=O)Nc2cc(F)c3nc(N4CCOCC4)ccc3c2)cc1	USP8 block 49
O=C(COc1cccc(-n2cnnn2)c1)NC(c1ccccc1)c1ccccc1	none
COc1ccc(CCNC(=O)Cn2c(=O)c3sccc3n(Cc3cc(=O)n4ccccc4n3)c2=O)cc1OC	none
Cc1ccc(N2CCN(C3=NC(C(=O)Nc4ccccc4)CC(=O)N3)CC2)cc1 (centres undefined)	USP8 block 38.7
CC(=O)N1C[C@H](c2ccccc2)[C@H]2CN(C(=O)c3ccc(=O)[nH]c3)CC[C@H]21	USP30 block 30
Cc1ccc(CN2CC[C@H]3[C@H]2CCN3S(=O)(=O)C2CC2)o1	none
O=C(c1cccc(F)c1)N1CCC2(C1)c1ccccc1S(=O)(=O)N2CC1CC1 (centres undefined)	none
O=C(Nc1ccc(Oc2cccc3cccnc23)cc1)c1cccs1	USP28 inh 86.2
CC(C)c1noc(-c2ccn3c(CC(=O)NC4CCCC4)nnc3c2)n1	none
CCOC(=O)c1cnn(-c2ccc(C(=O)Nc3ccc(C)c(Cl)c3)cc2)c1N	USP17 inh 61.8
Cc1sc(NC(=O)Cn2nnc3ccccc3c2=O)nc1-c1ccc2c(c1)CCN2C(=O)C(C)C	USP17 inh 56 (no result: USP30 block, USP28 inh)
O=C(COc1cccc(-n2cnnn2)c1)Nc1cccc(F)c1	none
Cn1c(=O)cc(SCC(=O)NCCCN2CCc3ccccc3C2)c2ccccc21	none (no result: USP30 block, USP28 inh)
CCCCCCCc1cc(O)cc(O)c1	USP28 inh 77
CCc1ccccc1NC(=O)N1CCC(c2nc3c(nnn3Cc3ccc(F)cc3)c(=O)[nH]2)CC1	none
O=C(CSc1nnc(C2CC2)n1Cc1ccccc1)Nc1ccccc1F	none
O=c1c2[nH]c3ccc(Br)cc3c2ncn1CCN1CCNCC1	USP30 block 40, USP17 inh 38
O=C(CCc1nnc2n(CCc3ccccc3)c(=O)c3ccccc3n12)N1CCN(C(=O)c2ccco2)CC1	none
C[C@H](NC(=O)[C@@H]1Cc2c([nH]c3ccccc23)C2c3ccccc3C(=O)N21)C(=O)NCc1ccc2c(c1)OCO2 (some centres undefined)	USP17 inh 34
COCCN1Cc2cccc(C(=O)NCc3ccc(OC)cc3)c2C1=O	none
CCc1nc2cc(NC(=O)c3cccc(N4CCCC4=O)c3)ccc2n1C	USP28 inh 61.8
CC(NS(=O)(=O)c1cccc(Cl)c1)C(=O)O (centres undefined)	USP30 block 30.3
Cc1ncoc1C(=O)N1C[C@@H]2CC[C@H](Oc3ccccc3F)[C@@H]2C1	none
COc1cccc(C(=O)N2CCC(=O)N(C)C[C@H]3COc4cc(OC)ccc4[C@H]32)c1	none
CCc1nc2c(c(=O)c3ccccc3n2C)c(=O)n1-c1ccc(C)cc1	USP8 block 31, USP17 inh 49 (no result: USP30 block, USP28 inh)
NC(=O)N1CCCCCC1C1CCN(c2ncnc3ccsc23)CC1 (centres undefined)	USP30 block 32.0
O=C(Nc1ccc(N2CCOCC2)cc1)c1cccc(S(=O)(=O)N2CCCC2)c1	none
COc1ccc2cc1Oc1cc(ccc1OC)C(O)C13SSC4(C(=O)N1C)C(O)C1=COC=CC(OC2=O)C1N4C3=O (centres undefined)	USP30 block 73.1
CCC(=O)NCCc1c(C(=O)O)[nH]c2ccc(Br)cc12	none
Cn1c2ccccc2c(=O)c2c(=O)n(-c3cccc(Cl)c3)c(-c3cccs3)nc21	USP8 block 94, USP10 block 63, USP17 inh 30
O=C(NCC(=O)N1CCN(c2ccccc2)CC1)c1ccccc1	none
COc1ccc(Cl)cc1NC(=O)COC(=O)c1cc2ccccc2oc1=O	USP8 block 70
O=C(O)c1cccc(Nc2nc(-c3cccnc3)nc3ccccc23)c1	none

From PubChem BioAssay
